For test [1], the system named is CRL-7250. Put plainly: Cytotoxic Profiling of Annotated Libraries Using Quantitative High-Throughput Screening (AID 1296008). On max response: on the % scale 0 is the no-effect control and ±100 the full control effect. Particulars: Five cell lines viability, CellTiter-Glo ATP luminescence, 48-72 h; max response: active compounds read low. The procedure, abridged: (§1)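 Compounds were pin-transferred onto cells and incubated 48 or 72 hr at 37 degree Celsius, 95% humidity. CellTiter-Glo was added, plates sat 10 min at room temperature, then ATP-coupled luminescence was imaged as the viability read-out.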
A general note: Cellular ATP, detected with luciferase, serves as a proxy for viable cell number.

Test [2] deals with HEK293. Described as above. Particulars: Five cell lines viability, CellTiter-Glo ATP luminescence, 48-72 h; max response: active compounds read low. In outline: as §1
The subject of test [3] is HaCat. The description is as above. Particulars: Five cell lines viability, CellTiter-Glo ATP luminescence, 48-72 h; max response: active compounds read low. In outline: as §1
The subject of test [4] is KB-3-1. Described as above. The conditions noted are these: Five cell lines viability, CellTiter-Glo ATP luminescence, 48-72 h; max response: active compounds read low. The procedure, abridged:
as §1

The test system of test [5] is NIH3T3. The description is as above. The conditions noted are these: Five cell lines viability, CellTiter-Glo ATP luminescence, 48-72 h; max response: active compounds read low. In outline: as §1
Test [6] has as its system HEK293T. Nature of the test: qHTS assay to identify novel small-molecules to repurpose for Merkel cell carcinoma treatment (AID 1296009). Particulars: MCC and control cell lines, CellTiter-Glo viability, 72 h; at 44.8 µM (top of the series) unless noted. The procedure, abridged:
(§2)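 Cells exposed to NPC (8-point) and MIPE (11-point) compound dilutions for 72 hr at 37 degree celsius; viability read by CellTiter-Glo luminescence, normalized to no-cell and DMSO in-plate controls.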
Background: qHTS replaces the single test concentration by a dilution series.

Test [7] relates to TAB113. Nature of the test: qHTS profiling for inhibitors of Plasmodium falciparum proliferation (AID 504749). Further: potency means the concentration at half of the fitted maximal effect. Particulars: P. falciparum in erythrocytes, SYBR Green DNA, 72 h; series mostly up to 28.7 µM. In outline: (§3)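 P. falciparum-infected erythrocytes (0.3% parasitemia, 2.5% hematocrit final) were exposed to compounds for 72 h at 37 C in 5% CO2, then lysed with SYBR Green buffer overnight at room temperature; parasite DNA fluorescence was normalized to artemisinin and DMSO controls.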

Test [8] deals with TAB165. The test is described as above. The conditions noted are these: P. falciparum in erythrocytes, SYBR Green DNA, 72 h; series mostly up to 28.7 µM. The procedure, abridged:
as §3

For test [9], the system named is W2. The description is as above. The conditions noted are these: P. falciparum in erythrocytes, SYBR Green DNA, 72 h; series mostly up to 28.7 µM. The procedure, abridged: as §3
Test [10] has as its system HACAT. Put plainly: qHTS assay to identify novel small-molecules to repurpose for Merkel cell carcinoma treatment (AID 1296009). Particulars: MCC and control cell lines, CellTiter-Glo viability, 72 h; at 44.8 µM (top of the series) unless noted. The procedure, abridged: as §2

The structures appear in SMILES notation. Where “and” joins values, the source holds several entries; their conditions need not be identical. Equal entries are not always repeated. Inconclusive results are not listed. Values without a mark were called inactive. Calls of active or inactive are those of the source. The call rests on the fitted dose curve; in most records, active means well fitted inhibition curve with a large enough effect; inconclusive means small, poorly fitted or top-dose-only effect; inactive means flat fitted curve, though single readings scatter.
Further: nearly all actives have a fitted effect of over 60% in size.

For the compound `CO/N=C(\C(=O)N[C@@H]1C(=O)N2C(C(=O)O)=C(CSc3nc(=O)c(O)nn3C)CS[C@H]12)c1csc(N)n1`, the max response in test [1] is 1.86%; in test [3], -21.1%; in test [4], -0.48%. Also, the compound was called inactive in [2], in test [5] and in [6].
As to `Oc1cn2c(n1)Nc1ccc(Cl)c(Cl)c1C2`, the Potency entry in test [7], in test [8] and in test [9] was “inactive” each time. For the same compound, the outcome in test [1], in test [2], in test [3] and in test [5] was inactive. Also, the max response in test [4] was -2.96% and -14.6%. In addition, the outcome in test [10] and in [6] was “inactive [at 17.4 µM]” in each case.
Take `C[C@H](N)[C@H](O)c1cccc(O)c1`: the Potency entry in test [7], in test [8] and in test [9] was “inactive” throughout. Besides, the figures for the max response in test [1], in test [4] and in [5] were -3.27%, 1.71% and 1.91%, respectively. Moreover, the compound was classed as inactive in test [2], in test [3], in test [10] and in test [6].
As for `O=C(Oc1ccccc1C(=O)O)c1ccccc1O`, the Potency result in [7], in test [8] and in test [9] was “inactive” each time. Also, the max response in test [1] was 4.21%; in [4], -14.6%. Further, the compound was classed as inactive in test [2], in [3], in test [5], in test [10] and in test [6].
As to `Nc1ccc(S(=O)(=O)NC(=O)c2ccccc2)cc1`, the Potency result in test [7], in test [8] and in test [9] was “inactive” throughout. In addition, the max response in test [1] was -4.44%; in test [4], 18.9%; in test [5] it was -0.704%. Further, the compound was called inactive in [2], in [3], in test [10] and in test [6].
Turning to `CC1(C)OC(=O)NC1=O`, the Potency entry in [7], in test [8] and in test [9] was “inactive” throughout. For the same compound, the figures for the max response in [1], in test [4] and in test [5] were 4.73%, 1.34% and 3.48%, respectively. The outcome in test [2], in [3], in test [10] and in test [6] was inactive.
With `CCN(CC)CCNC(C(=O)OCCC(C)C)c1ccccc1` (configuration not stated), the Potency is 10 µM (active) in test [8] and 4.78 µM (active) in test [9]. Besides, the results for the max response in test [1] and in test [4] were 1.18% and 11.9%, respectively. Further, the compound was classed as inactive in [2], in test [3], in [5], in [10] and in [6].
`CCC(=O)Nc1ccc(O)cc1`: the Potency result in test [7], in [8] and in test [9] was “inactive” each time. In addition, the max response was -0.238% in test [1], 18.3% in test [4] and 0.658% in test [5]. Further, the result in test [2], in test [3], in test [10] and in test [6] was inactive.
In the case of `NC1CCN(c2cccc(Cl)n2)CC1`, the Potency result in test [7] and in test [8] was “inactive” throughout. Also, the Potency in [9] is 6.01 µM (active). Moreover, the max response in test [1] is 0.115%; in test [2] it was -9.08%; in [4], 2%. The compound was called inactive in test [3], in test [5] and in test [10].
On to `Cc1cc2c(cc1S(N)(=O)=O)S(=O)(=O)CCC2`, for which the Potency entry in test [7], in [8] and in test [9] was “inactive” each time. The max response was -3.17% in test [1], -2.22% in test [4] and -4.64% in test [5]. The compound was classed as inactive in [2], in test [3], in test [10] and in test [6].
`Cc1ccc(C(C)C)cc2c(C)ccc1-2`: the Potency entry in test [7] and in test [8] was “inactive” throughout. For the same compound, the max response is 3.16% in test [1], -2.06% in test [3] and -19.4% in test [4]. In addition, the compound was classed as inactive in test [2], in test [5] and in [6].
As to `O=C1OC(OC(=O)c2cccnc2Nc2cccc(C(F)(F)F)c2)c2ccccc21` (configuration not stated), the Potency result in test [7], in [8] and in test [9] was “inactive” each time. Moreover, the results for the max response in test [1], in [4] and in test [5] were 1.85%, 7.28% and -3.9%, respectively. Moreover, the result in test [2], in test [3], in test [10] and in test [6] was inactive.
